GALK inh = blocks human galactokinase activity | AID 1868 | 0.007% of 270,000 active | Purified GALK, Kinase-Glo residual ATP luminescence | Potency, µM (series often up to 57.5 µM), actives largely listed as inhibitors
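5 nM enzyme, 35 uM ATP, 100 uM galactose, 20 mM HEPES pH8.0, 5 mM MgCl2; 1 h RT; residual ATP by Kinase-Glo Plus luminescence, qHTS format.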
USP2a inh = inhibitors of human ubiquitin-specific protease USP2a; O75604; 0.01% of 330,000 active; AID 463254; Potency, µM (series often up to 38.3 µM), most hits filed as inhibitors; USP2 core, Ub-CHOP2 coupled fluorogenic reporter, 485/531
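Deubiquitinase activity read as fluorescence (485/531 nm) after Ub-CHOP2 cleavage activates the enterokinase reporter on its substrate; USP2 core 10nM, Ub-CHOP2 and substrate 25nM each, 30min compound preincubation then 60min RT; data normalized to NEM, curves fitted.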
Eya2 inh = Eya2 (human) phosphatase inhibition. O00167. recombinant Eya2, OMFP fluorescence dephosphorylation (OMFP is methylfluorescein phosphate). Potency, µM (series often up to 76.9 µM), hits mostly inhibitors. 0.006% of 330,000 active
Target sequence (O00167 whole entry, looked up): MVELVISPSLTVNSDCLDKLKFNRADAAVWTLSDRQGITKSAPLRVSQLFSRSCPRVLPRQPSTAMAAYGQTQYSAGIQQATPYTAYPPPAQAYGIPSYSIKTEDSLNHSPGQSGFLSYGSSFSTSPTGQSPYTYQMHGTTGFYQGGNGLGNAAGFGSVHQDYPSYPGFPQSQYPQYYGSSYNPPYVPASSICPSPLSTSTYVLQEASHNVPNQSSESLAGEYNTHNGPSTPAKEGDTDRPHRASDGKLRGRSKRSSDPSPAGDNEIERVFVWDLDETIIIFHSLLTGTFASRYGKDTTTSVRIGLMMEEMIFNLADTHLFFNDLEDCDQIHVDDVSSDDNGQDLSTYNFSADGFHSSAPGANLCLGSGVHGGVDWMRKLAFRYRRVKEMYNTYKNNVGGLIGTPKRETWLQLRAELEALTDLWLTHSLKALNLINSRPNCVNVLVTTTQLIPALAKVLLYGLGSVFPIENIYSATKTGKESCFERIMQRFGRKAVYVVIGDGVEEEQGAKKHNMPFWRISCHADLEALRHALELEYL
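Eya2 (0.2 uM) preincubated 10 min at ambient with compound, then OMFP substrate added at 50 uM; 10 min reaction in 50 mM HEPES pH 7.5, 50 mM NaCl, 5 uM MgCl2, 0.05% BSA, 1 mM DTT. Fluorescence read at Ex 485/Em 525 nm.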
D1 antag = antagonists of human D1 dopamine receptor | activity change, negative = inhibition, % at 10 µM | 3.2% of 360,000 active | P21728 | HEK293 TREx D1 cells, calcium flux, dopamine EC80; hits give low values; in the data active = activity change below about -30%
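Using tetracycline-induced force-coupled D1 Hek293 cells and a calcium dye, signals were followed for 180 s after compound, then for 180 s after EC80 dopamine, to detect inhibitors.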
D1 agonist = human D1 receptor agonism. activation, % at 2 µM. HEK293 T-REx D1 cells, calcium flux, agonist mode. P21728. 1% of 360,000 active; in the data active = activation above about 30%
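Inducible HEK293 T-REx D1 cells, force-coupled to calcium signalling, were plated at 4000 cells/well with tetracycline and held overnight at 30 C. After no-wash calcium dye loading, compound-evoked calcium rise over 180 s flagged agonists.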
D1 PAM = enhances dopamine response at the human D1 receptor. P21728. HEK293 TREx D1 cells, calcium flux, dopamine EC20 potentiation. potentiation, % at 10 µM. 0.036% of 360,000 active. AID 504651; in the data active = potentiation above about 30%
Hits are given with their value; . = inactive; ? = inconclusive; / = not tested or not shown. Sampled rows, rich in hits. Any-hit rate of the full collection: about 3.9%. Unless noted, calls come from the whole dose curve; as a rule, active = well fitted inhibition curve with a large enough effect; inconclusive = small, poorly fitted or top-dose-only effect, or effect the other way; inactive = flat fitted curve, though single readings scatter.

SMILES | GALK inh | USP2a inh | Eya2 inh | D1 antag | D1 agonist | D1 PAM
O=C(Nc1ccccc1)C1=C[C@@H](c2coc3ccccc3c2=O)C[C@@H](OCc2ccc(CO)cc2)O1 | . | . | . | -37 | . | .
Cn1cc(S(=O)(=O)N2CCCCC2)cc1C(=O)Nc1cccc(C#N)c1 | / | / | / | . | . | .
Cc1ccc(Cn2ccsc2=NC(=O)COC(=O)c2ccc(O)cc2O)cc1 | . | . | . | . | . | .
O=S(=O)(c1ccc2c(c1)OCCO2)N1CCN(S(=O)(=O)c2ccc(Cl)cc2F)CC1 | / | / | / | . | . | .
COc1cc(NC(=O)Nc2c[nH]c(=O)[nH]c2=O)cc(OC)c1OC | / | / | / | . | . | .
CCOC(=O)C1CCCN(S(=O)(=O)c2ccc3c(c2)oc(=O)n3C)C1 (configuration not stated) | / | / | / | . | . | .
COC(=O)c1ccc(NC(=O)CN2C(=O)CC(c3ccccc3)Sc3ccccc32)cc1 (configuration not stated) | / | / | / | . | . | .
COc1cc(OC)c2c(C)cc(=O)oc2c1C(CCN1CCN(c2ccccc2)CC1)c1ccc2c(c1)OCO2 (configuration not stated) | . | . | . | -79.5 | . | .
COc1ccc(NC2=NC3(CCCCC3)N=C(N)N2)cc1 | . | . | . | -87.3 | . | .
CCn1c(N)nc2c1c(=O)n(C)c(=O)n2C | . | . | . | . | . | .
N#CCCN1CCN(S(=O)(=O)c2ccc(C3CCCCC3)cc2)CC1 | / | . | . | . | . | .
O=C(COC(=O)C1CCN(S(=O)(=O)c2cccs2)CC1)Nc1ccc(F)c(F)c1F | / | . | . | -35.6 | . | .
Cc1nc2nc(CNC(=O)c3cccc(F)c3)nn2c(C)c1CCC(=O)Nc1ccc(F)cc1 | / | / | / | . | . | .
CCOc1ccc(C(=O)NCc2ccc3c(c2)CCN3C(=O)c2ccccc2)cc1 | / | / | / | . | . | .
c1ccc(Nc2nc(N3CCCCC3)nc(N3CCNCC3)n2)cc1 | . | . | . | . | 42.0 | .
Cc1cc(C)cc(C(N)=Nc2cccc(C#N)c2)c1 | . | . | . | -50.2 | . | .
Cc1cc(NC(=O)C2CC(c3ccc(F)cc3)=NO2)n(-c2ccccc2)n1 (configuration not stated) | . | . | . | -64 | . | /
CCc1ccc(-n2c(=O)c3c(C)c(C(=O)N(C)C)sc3n(CC(=O)NCC3CCCO3)c2=O)cc1 (configuration not stated) | . | . | . | . | . | .
Cc1nc2nc(C)c(CCC(=O)NC(C)c3ccc4c(c3)OCCO4)c(C)n2n1 (configuration not stated) | . | . | . | -47.6 | . | .
CNC(=S)Nc1ccc(Cc2ccncc2)cc1 | . | . | . | . | . | .
CN(CC(=O)Nc1ccc(OC(F)(F)F)cc1)C(=O)c1ccc(N2CCCC2=O)cc1 | / | . | . | -32 | . | .
COc1ccc2c(Cl)c(C(=O)N/N=C3\CCCC(=O)C3)sc2c1 | . | ? | . | . | 44.1 | .
O=C(CSc1ncc(CO)n1Cc1ccccc1)Nc1ccc(C(F)(F)F)cc1 | / | / | / | . | . | .
CN(CC(=O)Nc1cccc(Cl)c1)S(=O)(=O)c1ccc2[nH]c3c(c2c1)CCCC3 | / | / | / | -34.7 | . | .
CCc1ccc2nc(N3CCC(C(=O)O)CC3)sc2c1 | / | / | / | . | . | .
SMILES | GALK inh | USP2a inh | Eya2 inh | D1 antag | D1 agonist | D1 PAM
CCN(CC)CCCn1c(C)cc2c(c1=O)C(c1ccccc1)C(C#N)=C(N)O2 (configuration not stated) | . | . | . | . | . | .
Cc1ccc(S(=O)(=O)Nc2ccc(C(=O)N3CCCC3)cc2)cc1 | . | . | . | . | . | .
CC1(C)NC(=O)N(CC(O)COc2ccccc2C(=O)N2CCCCC2)C1=O (configuration not stated) | . | . | . | -30 | . | .
COc1cc(/C=C2\SC(=S)N(NC(=O)c3ccc(O)cc3)C2=O)ccc1O | . | . | ? | . | 124.2 | .
CCOC(=O)N1CCN(C(=O)CCn2c(=S)[nH]c3ccsc3c2=O)CC1 | . | . | . | -49.3 | . | .
CCN1C=C(Cc2ccccc2C)C2=C(C1)C(c1ccccc1C)C(C#N)=C(N)O2 (configuration not stated) | . | . | . | . | . | .
Cc1ccc(Nc2nc(NCCO)c3ccccc3n2)cc1C | . | . | . | -38.0 | . | .
COc1cc2cc(CNc3ccccc3)c(=O)n(CC(=O)Nc3ccc(C)c(Cl)c3)c2cc1OC | / | / | / | . | 30.4 | .
O=C(CN1CCC(n2nnc3cc(F)ccc32)CC1)Nc1ccccc1N1CCOCC1 | . | . | . | -71 | . | .
COc1ccc(CCn2nnnc2C2(c3ccc(C)cc3)CC2)cc1 | / | / | . | / | / | /
CC(C)Sc1nc2c(c(=O)n1C)SC(C)C2 (configuration not stated) | . | . | . | -32 | . | .
O=C(COc1ccc2c(c1)OCO2)Nc1ccccc1F | . | . | . | / | . | .
C(#CCN1CCC(Cc2ccccc2)CC1)COCCOCc1ccccc1 | . | . | . | -35.5 | . | .
Cn1c(O)c(N=NC(=N)N)c2ccccc21 | . | . | . | . | . | .
COc1ccc(C(=O)NCc2ccc3c(c2)CCN3C(=O)c2ccccc2)cc1 | / | / | / | . | . | .
COc1cccc2cc(C(=O)NCCc3ccccc3)oc12 | . | . | . | -34.5 | 57.0 | .
COc1ccc(N(C(=O)c2ccco2)S(=O)(=O)c2ccc(F)cc2)cc1 | . | . | . | -58 | . | .
COc1ccc(CCC(=O)NNC(=O)c2ccc(F)cc2)cc1 | . | . | . | -30 | . | .
O=C(Nc1ncc(Cc2cccc(C(F)(F)F)c2)s1)C1CCCO1 (configuration not stated) | . | . | . | -40 | . | .
Cc1csc(NC(=O)c2sc3nc(-c4cccs4)ccc3c2N)n1 | . | . | . | . | 73 | .
COc1cc(OC)c(OC)cc1/C=C/c1nc2cc3ccccc3cc2c(=O)n1-c1ccc(F)cc1F | / | / | / | . | 42.0 | .
COC(/C(=N/O)c1ccc(Cl)cc1)c1ccccc1 (configuration not stated) | . | . | . | -38 | . | .
Cc1cc(C)cc(Oc2nc3c(C)cccn3c(=O)c2/C=C(\C#N)c2nc3ccccc3s2)c1 | / | / | / | . | . | .
CCc1ccc(NCc2cc3cc4c(cc3n(CC(=O)Nc3cccc(OC)c3)c2=O)OCO4)cc1 | / | / | / | . | 56.3 | .
CCC1Oc2ccccc2N(CC(=O)NC2CC2)C1=O (configuration not stated) | . | . | . | . | . | .
SMILES | GALK inh | USP2a inh | Eya2 inh | D1 antag | D1 agonist | D1 PAM
Cc1cc(/C=N/NC(=O)CC#N)c(C)n1-c1ccc([N+](=O)[O-])cc1 | . | . | . | -37.1 | . | .
CCc1ccc(-c2nc(CN3CCC(C(=O)N4CCN(c5ccccn5)CC4)CC3)c(C)o2)cc1 | . | . | . | -55 | 168 | .
COc1cccc(CCNC(=O)c2c(O)nc3cc(C)ccn3c2=O)c1 | / | / | / | . | . | .
Cc1cc(Br)ccc1NC(=O)C1CCN(S(=O)(=O)c2cccc3nsnc23)CC1 | / | / | / | . | . | .
Cc1c(C(=O)N2CCCC2)oc2c1-c1nn(CC(=O)NCc3ccccc3F)cc1CC2 | / | / | / | . | . | .
CC(=O)Nc1ccc(NC(=O)Cn2cc3c(n2)CCCC3)cc1 | . | . | . | . | . | .
